“And” between values parts separate entries of the source, which are not always exact repeats. Identical values can stand only once. Records with an inconclusive call do not appear. The source made the active and inactive calls. Calls follow the shape of the dose curve; as a rule, active = well fitted activation curve with a large enough effect in the repeat runs; inconclusive = weak or mixed curves; inactive = no such curve, though single readings can be large or run the other way.
Assay: qHTS assay for small molecules that induce genotoxicity in human embryonic kidney cells expressing luciferase-tagged ATAD5 (AID 651632); also: nearly all actives have a fitted effect of over 15% in size
Settings: HEK293T ATAD5-luciferase induction, 16 h; series mostly up to 83.3 µM; activation: at the top concentration
Excerpt: U.S. Tox21 Program National Center for Advancing Translational Sciences [NCATS] NIH Chemical Genomics Center [NCGC] U.S. Environmental Protection Agency [EPA] National Institutes of Environmental Health Sciences [NIEHS] National Toxicology Program [NTP] U.S. Food and Drug Administration [FDA] Tox21 Assay Overview: As cancer cells divide rapidly and during every cell division they need to duplicate their genome by DNA replication. The failure to do so results in the cancer cell death. Based on this concept, many chemotherapeutic agents were developed but have limitations such as low efficacy and severe side effects etc. A new cell based assay was developed to find the compounds that effectively block DNA replication either by directly damaging DNA or by inhibiting other cellular mechanisms. Enhanced Level of Genome Instability Gene 1 (ELG1; human ATAD5) protein levels increase in response to various types of DNA damage. Using a luciferase reporter-gene tagged with ATAD5, a cell-based assay [developed by Kyungjae Myung, NHGRI, NIH] was used to measure the induction of ATAD5 in human embryonic kidney cells (HEK293T). So, increase in luciferase activity can be used to identify the compounds that cause genetic stress.
Tox21 Assay Protocol Summary: For genotoxicity screening, 2,000 cells in 5 uL/well were dispensed into white, solid-bottom 1536-well plates using a Multidrop Combi (Thermo Scientific) dispenser. Following transfer of 23 nL compound or DMSO vehicle by a pin tool, the plates were incubated 16 hr at 37C and 5% CO2. 5 ul Amplite (AAT Bioquest, Inc.) was then added to each plate and following 30 min incubation at room temperature, luciferase activity was quantified on a ViewLux CCD-based plate reader.
With `CCN(CC)CCOCCOC(=O)C(CC)(CC)c1ccccc1` the “activation” value was -7.5% (inactive).
With `CC[C@H](C)[C@H]1O[C@]2(CC[C@@H]1C)C[C@@H]1C[C@@H](C/C=C(\C)[C@@H](O[C@H]3C[C@H](OC)[C@@H](O[C@H]4C[C@H](OC)[C@@H](O)[C@H](C)O4)[C@H](C)O3)[C@@H](C)/C=C/C=C3\CO[C@@H]4[C@H](O)C(C)=C[C@@H](C(=O)O1)[C@]34O)O2` the “activation” value was -10.1% (inactive).
In the case of `Cc1ccc(C2(O)CCN(CCCC(=O)c3ccc(F)cc3)CC2)cc1`, the “activation” value was -2.1% (inactive).
For `O=C1/C(=C\c2cccs2)CCC/C1=C\c1cccs1`, the Potency was 5.96 µM (active).
In the case of `N#Cc1ccc2c(c1)N(CCCN1CCC(O)CC1)c1ccccc1S2`, the “activation” value was 2.29% (inactive).
For `CCC[C@@]1(CCc2ccccc2)CC(O)=C([C@H](CC)c2cccc(NS(=O)(=O)c3ccc(C(F)(F)F)cn3)c2)C(=O)O1`, the “activation” value was 1.46% (inactive).
For `COC(F)(F)C(Cl)Cl`, the “activation” value was -1.85% (inactive).
For `CN(C)c1ccc(C(=C2C=CC(=[N+](C)C)C=C2)c2c(O)c(S(=O)(=O)[O-])cc3cc(S(=O)(=O)O)ccc23)cc1`, the “activation” value was -17% (inactive).
With `CNC(C)CCC=C(C)C` (stereo not given) the “activation” value was -7.16% (inactive).
For `CC(C)NCC(O)COc1ccccc1-n1cccc1` (stereo not given), the “activation” value was -7.29% (inactive).
For `O=c1oc2cc(O)ccc2s1`, the “activation” value was -2.39% (inactive).
For `CCNC(=O)[C@@H]1CCCN1C(=O)[C@H](CCCN=C(N)N)NC(=O)[C@H](CC(C)C)NC(=O)[C@@H](CC(C)C)NC(=O)[C@H](Cc1ccc(O)cc1)NC(=O)[C@H](CO)NC(=O)[C@H](Cc1c[nH]c2ccccc12)NC(=O)[C@H](Cc1cnc[nH]1)NC(=O)[C@@H]1CCC(=O)N1`, the “activation” value was 3.06% (inactive).
In the case of `C[C@H](CSC(=O)c1ccccc1)C(=O)N1C[C@@H](Sc2ccccc2)C[C@H]1C(=O)O`, the “activation” value was 3.53% (inactive).
With `Cc1nnc(C(C)C)n1C1C[C@H]2CC[C@@H](C1)N2CC[C@H](NC(=O)C1CCC(F)(F)CC1)c1ccccc1` (stereo not given in full) the “activation” value was 2.9% (inactive).
With `CN1C(=O)CN2CCc3ccccc3C2c2cc(Cl)ccc21` (stereo not given) the “activation” value was -2.63% (inactive).
For `O=C(O)c1c(Cl)c(Cl)c(Cl)c(Cl)c1-c1c2cc(I)c(=O)c(I)c-2oc2c(I)c(O)c(I)cc12`, the “activation” value was -5.49% (inactive).
In the case of `O=P(O)(O)OC(CO)CO`, the “activation” value was 1.86% (inactive).
For `NCCCC[C@H](NC(=O)[C@@H]1CCCN1C(=O)[C@@H]1CSSC[C@H](N)C(=O)N[C@@H](Cc2ccccc2)C(=O)N[C@@H](Cc2ccccc2)C(=O)N[C@@H](CCC(N)=O)C(=O)N[C@@H](CC(N)=O)C(=O)N1)C(=O)NCC(N)=O`, the “activation” value was 3.69% (inactive).
For `CC1=C[C@H](O)CC(C)(C)[C@H]1/C=C/C(C)=C/C=C/C(C)=C/C=C/C=C(C)/C=C/C=C(C)/C=C/C1=C(C)C[C@@H](O)CC1(C)C`, the “activation” value was 7.3% (inactive).
With `CC(C)(C)C1(O)CCN2CC3c4ccccc4CCc4cccc(c43)C2C1` (stereo not given) the “activation” value was -10.4% (inactive).
With `CNC[C@@H]1CC[C@@H](N)[C@@H](O[C@H]2[C@H](O)[C@@H](O[C@H]3OC[C@](C)(O)[C@H](NC)[C@H]3O)[C@H](N)C[C@@H]2N)O1` the “activation” value was 3.74% (inactive).
With `CC(=O)N[C@@H](CC(=O)N[C@@H](CCC(=O)O)C(=O)O)C(=O)O` the “activation” value was -5.01% (inactive).
For `CO[C@H]1C[C@@H]2CC[C@@H](C)[C@@](O)(O2)C(=O)C(=O)N2CCCC[C@H]2C(=O)O[C@H]([C@H](C)C[C@@H]2CC[C@@H](OC(=O)C(C)(CO)CO)[C@H](OC)C2)CC(=O)[C@H](C)/C=C(\C)[C@@H](O)[C@@H](OC)C(=O)[C@H](C)C[C@H](C)/C=C/C=C/C=C/1C`, the “activation” value was 2.61% (inactive).
In the case of `CC(C(=O)O)c1ccc(C2CCCCC2)c2ccccc12` (stereo not given), the “activation” value was 1.97% (inactive).
With `O=C1CCC(=O)N1CO` the “activation” value was 2.36% (inactive).
With `CCNC(=O)[C@@H]1CCCN1C(=O)[C@H](CCCN=C(N)N)NC(=O)[C@H](CC(C)C)NC(=O)[C@@H](Cc1c[nH]c2ccccc12)NC(=O)[C@H](Cc1ccc(O)cc1)NC(=O)[C@H](CO)NC(=O)[C@H](Cc1c[nH]c2ccccc12)NC(=O)[C@H](Cc1cnc[nH]1)NC(=O)[C@@H]1CCC(=O)N1` the “activation” value was -23.3% (inactive).
In the case of `CN1CCC(OC(=O)C(Oc2ccc(Cl)cc2)Oc2ccc(Cl)cc2)CC1`, the “activation” value was 2.43% (inactive).
With `C=C(NC(=O)C(=C)NC(=O)c1csc(C2=N[C@@H]3c4csc(n4)[C@H]4NC(=O)c5csc(n5)[C@H]([C@](C)(O)[C@@H](C)O)NC(=O)[C@H]5CSC(=N5)C(=CC)NC(=O)C([C@@H](C)O)NC(=O)c5csc(n5)[C@]3(CC2)NC(=O)[C@H](C)NC(=O)C(=C)NC(=O)[C@H](C)NC(=O)C([C@@H](C)CC)NC2C=Cc3c([C@H](C)O)cc(nc3C2O)C(=O)O[C@@H]4C)n1)C(N)=O` (stereo not given in full) the Potency was 11.4 µM (active).
For `CC(C)(CO)[C@@H](O)C(=O)NCCC(=O)NCCSSCCNC(=O)CCNC(=O)[C@H](O)C(C)(C)CO`, the “activation” value was -1.14% (inactive).
For `CCN(CC)CCOC(=O)c1ccc(N)cc1Cl`, the “activation” value was 3.24% (inactive).
In the case of `CCN(CC)CCC(=O)N1c2ccccc2Sc2ccc(Cl)cc21`, the “activation” value was -2.61% (inactive).
In the case of `Cn1c(=O)c2c(ncn2CCOC(=O)C(C)(C)Oc2ccc(Cl)cc2)n(C)c1=O`, the “activation” value was -7.84% (inactive).
With `Cc1cc(-n2c(=O)[nH]c(=O)n(C)c2=O)ccc1Oc1ccc(S(=O)(=O)C(F)(F)F)cc1` the “activation” value was -9.48% (inactive).
For `CO[C@H]1C=CO[C@@]2(C)Oc3c(C)c(O)c4c(O)c(c5c(nc6cc(C)ccn65)c4c3C2=O)NC(=O)/C(C)=C\C=C[C@H](C)[C@H](O)[C@@H](C)[C@@H](O)[C@@H](C)[C@H](OC(C)=O)[C@@H]1C`, the “activation” value was -7.38% (inactive).
With `O=C(O)CCC/C=C\C[C@@H]1[C@@H](/C=C/[C@@H](O)COc2cccc(Cl)c2)[C@H](O)C[C@@H]1O` the “activation” value was -2.77% (inactive).
With `CC(C)C[C@H](NC(=O)[C@@H](Cc1c[nH]c2ccccc12)NC(=O)[C@H](Cc1ccc(O)cc1)NC(=O)[C@H](CO)NC(=O)[C@H](Cc1c[nH]c2ccccc12)NC(=O)[C@H](Cc1cnc[nH]1)NC(=O)[C@@H]1CCC(=O)N1)C(=O)N[C@@H](CCCN=C(N)N)C(=O)N1CCC[C@@H]1C(=O)NCC(N)=O` the “activation” value was -0.0842% (inactive).
With `CC(O)[C@@H]1NC(=O)[C@H](Cc2ccccc2)NC(=O)[C@H](C(C)O)NC(=O)[C@H](CCCCN)NC(=O)[C@H](Cc2c[nH]c3ccccc23)NC(=O)[C@H](Cc2ccccc2)NC(=O)[C@H](Cc2ccccc2)NC(=O)[C@H](CC(N)=O)NC(=O)[C@H](CCCCN)NC(=O)[C@@H](NC(=O)CNC(=O)[C@H](C)N)CSSC[C@@H](C(=O)O)NC(=O)[C@H](CO)NC1=O` (stereo not given in full) the “activation” value was -0.678% (inactive).
With `COc1cc([C@@H]2c3cc4c(cc3C(O[C@@H]3O[C@@H]5CO[C@@H](C)O[C@H]5[C@H](O)[C@H]3O)C3COC(=O)[C@@H]32)OCO4)cc(OC)c1OP(=O)(O)O` (stereo not given in full) the Potency was 2.66 µM (active) and 6.68 µM (active).
With `O=C(O)[C@H]1/C(=C/CO)O[C@@H]2CC(=O)N21` the “activation” value was 1.19% (inactive).
In the case of `C#CCC(Cc1cnc2nc(N)nc(N)c2n1)c1ccc(C(=O)N[C@@H](CCC(=O)O)C(=O)O)cc1` (stereo not given in full), the “activation” value was -11.5% (inactive).

Source: PubChem BioAssay (Tox21)
% is scaled to controls: 0 for no effect and ±100 for the full control effect; potency is read from the fitted curve at half-maximal effect.
